Compound activity (PubChem)
Shown are actives, neighbours in structure and some others; about 2.2% of the full set was active somewhere.
GLP1R inv ag – qHTS of GLP-1 Receptor Inverse Agonists (Inhibition Mode) | Glucagon-like peptide 1 receptor (Homo sapiens), P43220 | Potency, µM (titrated, usually from 38.3 µM), actives largely listed as inhibitors | AID 624417, 2012 | HEK293 GLP-1R CRE-luciferase, luminescence, 24 h; GLP-1R form is constitutively active | 1.6% of 410,000 active; also: nearly all actives have a fitted effect of over 55% in size
Target sequence (P43220 whole entry, looked up): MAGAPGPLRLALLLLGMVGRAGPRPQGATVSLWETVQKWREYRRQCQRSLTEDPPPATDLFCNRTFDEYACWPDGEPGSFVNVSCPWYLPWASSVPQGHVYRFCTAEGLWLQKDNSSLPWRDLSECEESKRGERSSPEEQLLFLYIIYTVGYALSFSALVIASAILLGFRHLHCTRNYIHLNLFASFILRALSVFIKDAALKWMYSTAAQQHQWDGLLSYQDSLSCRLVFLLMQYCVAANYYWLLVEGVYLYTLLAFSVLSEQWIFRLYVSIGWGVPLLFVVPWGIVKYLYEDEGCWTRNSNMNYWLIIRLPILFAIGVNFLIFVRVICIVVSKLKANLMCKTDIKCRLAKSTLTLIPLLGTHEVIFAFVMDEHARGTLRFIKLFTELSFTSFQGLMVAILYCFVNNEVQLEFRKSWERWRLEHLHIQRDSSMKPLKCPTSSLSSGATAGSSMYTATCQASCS
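Stable HEK293 clone (constitutively active GLP-1R + cAMP-response luciferase); 200 cells/uL plated, 12 h pre-culture, compound 24 hr, 37 deg C/5% CO2; detection reagent 12 min RT; luminescence.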
uPA surface inh – qHTS for Inhibitors of Cell Surface uPA Generation; cell surface uPA generation assay, qHTS; Potency, µM (highest dose often 38.3 µM), hits mostly inhibitors; 0.31% of 330,000 active; active = well fitted inhibition curve with a large enough effect; inconclusive = small, poorly fitted or top-dose-only effect; inactive = no such curve, though single readings can be large or run the other way; tested in mouse RAW 264.7 cells; also: nearly all actives have a fitted effect of over 55% in size
Mm-Cpn inhibitor – Inhibitors of TCP-1 ring complex (TRiC) of Methanococcus maripaludis (MmCpn): qHTS. Chaperonin Mm-Cpn (Methanococcus maripaludis). purified Mm-Cpn ATPase, ADP Transcreener TR-FRET. Potency, µM (series often up to 76.9 µM), usual class: inhibitors. 0.031% of 330,000 active; also: nearly all actives have a fitted effect of over 80% in size
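Purified archaeal Mm-CPN (25nM final) preincubated 10 min at 37degC with compound, then 10uM ATP for 30 min at 37degC; ADP measured by HTRF Transcreener TR-FRET; buffer 30 mM TRIS pH 7.4, 100mM KCl, 5mM MgCl2, 1mM DTT.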
CCT chaperon mod – High-Throughput Screening for Modulators of Cytosolic Chaperonin Activity | purified chaperonin ATPase assay, HTRF ADP detection, 30 min | activity change, % (no concentration beside the values), hits read low | 0.3% of 360,000 active | AID 651819, 2012; in the data active = activity change below about -30%
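We incubate TRiC, 40 or 20 nM final, with library compounds at 76 uM and 10 uM ATP for 30 min at 37 °C. ADP formed is detected with Transcreener HTRF reagents after 30 min at room temperature.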
GLP1R ag – qHTS of GLP-1 Receptor Agonists | HEK293 GLP-1R CRE-luciferase, luminescence, 4-6 h; cells express a hypersensitive GLP-1R form | AID 624172, 2012 | 0.007% of 380,000 active | Glucagon-like peptide 1 receptor (Homo sapiens), P43220 | Potency, µM (top dose mostly 45.6 µM), most hits filed as activators
HEK293 tox – qHTS of GLP-1 Receptor Inverse Agonists: Cytotox Screen; HEK293 cAMP-luciferase reporter cells, luminescence, 24 h; Potency, µM (highest dose often 38.3 µM), usual class: inhibitors; 0.13% of 410,000 active; AID 624418, 2012;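 also: loss of luciferase light is scored as toxicity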
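MLSMR compounds, 24 hr on cells at 37 deg C/5% CO2; luminescence after luciferase reagent (12 min RT). Inhibition counted as the undesired cytotoxic outcome.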
A number is an active result. Unless noted, calls follow the shape of the dose curve; as a rule, active = well fitted curve in the direction sought with a large enough effect; inconclusive = small, poorly fitted or top-dose-only effect, or another doubt; inactive = no such curve, though single readings can be large; an effect the other way counts as inactive or inconclusive.

CCCCC(O)(c1ccc(F)cc1)C(CN1CCOCC1)c1ccc(Cl)cc1 (stereo not drawn) was read as GLP1R inv ag 2.8µM, uPA surface inh inactive, Mm-Cpn inhibitor inactive, CCT chaperon mod inactive, GLP1R ag inactive and HEK293 tox inactive.
`N#Cc1ccc(OCC(O)CN2CCN(C(c3ccccc3)c3ccccc3)CC2)cc1` (stereo not drawn) gave GLP1R inv ag 7.1µM, uPA surface inh inactive, Mm-Cpn inhibitor inactive, CCT chaperon mod inactive, GLP1R ag inactive and HEK293 tox inactive.
Screening Cc1ccc(-c2csc(Nc3ccccn3)n2)cc1 returned GLP1R inv ag inconclusive, uPA surface inh inactive, Mm-Cpn inhibitor inactive, CCT chaperon mod inactive, GLP1R ag inactive and HEK293 tox inactive.
Screening O=C(c1c[nH]c2ccccc12)C(Cl)c1ccccc1 (stereo not drawn) returned GLP1R inv ag inconclusive, uPA surface inh 6.31µM, Mm-Cpn inhibitor inactive, CCT chaperon mod inactive, GLP1R ag inactive and HEK293 tox inactive.
For CC1C(=O)N(Cc2ccc([N+](=O)[O-])cc2)c2ccccc2N1C(=O)c1c(F)cccc1F (stereo not drawn) the results were GLP1R inv ag 10µM, uPA surface inh inactive, Mm-Cpn inhibitor inactive, CCT chaperon mod inactive, GLP1R ag inactive and HEK293 tox inactive.
CC(C)NC(=O)NC(=O)COC(=O)c1c2c(nc3ccccc13)CCC2 was read as GLP1R inv ag 10µM, uPA surface inh inactive, Mm-Cpn inhibitor inactive, CCT chaperon mod inactive, GLP1R ag inactive and HEK293 tox inconclusive.
Screening Cc1cccc(CN2CCc3c([nH]c4ccccc34)C2CC(C)C)n1 (stereo not drawn) returned GLP1R inv ag 11.2µM, uPA surface inh inactive, Mm-Cpn inhibitor inactive, CCT chaperon mod inactive, GLP1R ag inactive and HEK293 tox inactive.
For CCNC(=O)CN1C(=O)NC2(CCCc3cc(OC)ccc32)C1=O (stereo not drawn) the results were GLP1R inv ag inactive, uPA surface inh inactive, Mm-Cpn inhibitor inactive, CCT chaperon mod inactive, GLP1R ag inactive and HEK293 tox inactive.
Screening CC(O)CNc1nc2sc3c(c2c(=O)n1CCc1ccccc1)CCCCC3 (stereo not drawn) returned GLP1R inv ag 4.47µM, uPA surface inh inactive, Mm-Cpn inhibitor inactive, CCT chaperon mod inactive, GLP1R ag inactive and HEK293 tox inconclusive.
CC1=Nc2cc(C(=O)NCCN3CCOCC3)ccc2Sc2c(C)ccc(C)c21 was read as GLP1R inv ag inconclusive, uPA surface inh inactive, Mm-Cpn inhibitor inactive, CCT chaperon mod inactive, GLP1R ag inactive and HEK293 tox inactive.
Screening CC(C)c1ccc(NC(=O)c2cc(S(=O)(=O)NCc3ccccc3Cl)ccc2F)cc1 returned GLP1R inv ag 6.31µM and HEK293 tox inconclusive.
Cc1ccc(NC(=O)N2CC3CCCN3c3ccccc32)c(C)c1 (stereo not drawn) was read as GLP1R inv ag inconclusive and HEK293 tox inactive.
Screening COC(=O)c1sc(S(=O)(=O)N2CCC(C(N)=O)CC2)c(C(=O)OC)c1C returned GLP1R inv ag inactive, uPA surface inh inactive, Mm-Cpn inhibitor inactive, CCT chaperon mod -33.4, GLP1R ag inactive and HEK293 tox inactive.
`COc1cc(NC(=O)CN2C(=O)NC3(CCOc4ccccc43)C2=O)cc(OC)c1` (stereo not drawn) gave GLP1R inv ag inactive, uPA surface inh inactive, Mm-Cpn inhibitor inactive, CCT chaperon mod inactive, GLP1R ag inactive and HEK293 tox inactive.
For Cc1ccc(C(C)C)cc1OCC(=O)NC1CCCCCCC1 the results were GLP1R inv ag 11µM, uPA surface inh inactive, Mm-Cpn inhibitor inactive, CCT chaperon mod inactive, GLP1R ag inactive and HEK293 tox inactive.
COc1cc(CNCCO)cc(Br)c1OCc1ccccc1Cl was read as GLP1R inv ag 6.3µM, uPA surface inh inactive, Mm-Cpn inhibitor inactive, CCT chaperon mod inactive, GLP1R ag inactive and HEK293 tox inconclusive.
Screening CC1=C(C(=O)N(C)C)CC(CC(=O)NC(c2ccccc2)c2ccccc2)C(=O)N1Cc1ccccc1 (stereo not drawn) returned GLP1R inv ag inactive, CCT chaperon mod -47.9, GLP1R ag inactive and HEK293 tox inactive.
Screening COc1ccc(-c2cc(C)no2)cc1S(=O)(=O)Nc1c(C)cc(C)cc1C returned GLP1R inv ag inconclusive and HEK293 tox inactive.
Screening CCN1C(=O)c2ccccc2Sc2ccc(NC(=O)Nc3ccc(C(C)=O)cc3)cc21 returned GLP1R inv ag inconclusive and HEK293 tox inactive.
Screening O=C(CCl)Nc1ccc(N=Nc2ccccc2)cc1 returned GLP1R inv ag inconclusive, uPA surface inh 14µM, Mm-Cpn inhibitor inactive, CCT chaperon mod inactive, GLP1R ag inactive and HEK293 tox inconclusive.
For O=C(CN1C(=O)c2ccccc2S1(=O)=O)c1ccc(OC(F)F)cc1 the results were GLP1R inv ag inconclusive, uPA surface inh inactive, Mm-Cpn inhibitor inactive, CCT chaperon mod inactive, GLP1R ag inactive and HEK293 tox inactive.
`O=C(NC(NC(=S)Nc1ccccc1O)C(Cl)(Cl)Cl)c1ccco1` (stereo not drawn) gave GLP1R inv ag inconclusive, uPA surface inh inactive, Mm-Cpn inhibitor inactive, CCT chaperon mod inactive, GLP1R ag inactive and HEK293 tox inactive.
For Cc1ccc(CNS(=O)(=O)c2ccc3c(c2)NC(=O)CS3)cc1 the results were GLP1R inv ag inactive, uPA surface inh inactive, Mm-Cpn inhibitor inactive, CCT chaperon mod -74, GLP1R ag inactive and HEK293 tox inactive.
For O=C(N/N=C/c1cccc(Oc2ccccc2)c1)c1cccc(O)c1 the results were GLP1R inv ag inconclusive, uPA surface inh inactive, Mm-Cpn inhibitor inactive, CCT chaperon mod inactive, GLP1R ag inactive and HEK293 tox inconclusive.
CC(C)=CCC/C(C)=C\CC/C(C)=C\CC/C(C)=C\CC1=C(C)C(=O)c2ccccc2C1=O was read as GLP1R ag inactive.
`CCOC(=O)C(C)/C(C)=N\Nc1ccc([N+](=O)[O-])cc1[N+](=O)[O-]` (stereo not drawn) gave GLP1R inv ag inactive, uPA surface inh inactive, Mm-Cpn inhibitor inactive, CCT chaperon mod inactive, GLP1R ag inactive and HEK293 tox inactive.
Screening COc1ccc(CCNC(=O)C(=O)NCC(c2ccc3c(c2)OCO3)N2CCOCC2)cc1OC (stereo not drawn) returned GLP1R inv ag inactive and HEK293 tox inactive.
